Bioassay records: PubChem BioAssay, National Center for Advancing Translational Sciences (NCATS)
Gal4-VP16 FLuc: VP16 counterscreen qHTS for inhibitors of ROR gamma transcriptional activity. Drosophila S2 Gal4-VP16 UAS-luciferase, luminescence, 20 h. 310,000 tested, 3.5% active. Potency, µM (series often up to 53.6 µM), for the others: at the highest dose activity, negative = inhibition, hits mostly inhibitors. AID 2546, 2010;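 note: Gal4-VP16 expression switched on by copper sulfate through the metallothionein promoter; nearly all actives have a fitted effect of over 50% in size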
DT40 TDP1 CPT: qHTS for Inhibitors of human tyrosyl-DNA phosphodiesterase 1 (TDP1): qHTS in cells in presence of CPT. chicken DT40 Tdp1-/-;hTDP1 cells + 20 nM CPT, ATP luminescence, 48 h. Potency, µM (doses to about 46.2 µM), without a hit: at the top dose activity change, negative = growth inhibition, actives largely listed as inhibitors. 420,000 tested, 12% active; note: nearly all actives have a fitted effect of over 55% in size
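Chicken DT40 Tdp1-/- cells stably complemented with human TDP1 were seeded at 400 cells/well in medium containing 20 nM camptothecin, exposed to pin-transferred compounds, and grown at 37 °C for at least 48 hr. Viability was read as ATP luminescence.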
RORgamma inh: qHTS for inhibitors of ROR gamma transcriptional activity; 310,000 tested, 5.4% active; Potency, µM (highest dose often 53.6 µM), without a hit: top-dose activity change, negative = inhibition, actives largely listed as inhibitors; Nuclear receptor ROR-gamma (Mus musculus), P51450; AID 2551, 2010; Drosophila S2 Gal4-RORgamma UAS-luciferase reporter, 20 h; note: nearly all actives have a fitted effect of over 60% in size
Target sequence (P51450 whole entry, looked up, the tested form may be a part): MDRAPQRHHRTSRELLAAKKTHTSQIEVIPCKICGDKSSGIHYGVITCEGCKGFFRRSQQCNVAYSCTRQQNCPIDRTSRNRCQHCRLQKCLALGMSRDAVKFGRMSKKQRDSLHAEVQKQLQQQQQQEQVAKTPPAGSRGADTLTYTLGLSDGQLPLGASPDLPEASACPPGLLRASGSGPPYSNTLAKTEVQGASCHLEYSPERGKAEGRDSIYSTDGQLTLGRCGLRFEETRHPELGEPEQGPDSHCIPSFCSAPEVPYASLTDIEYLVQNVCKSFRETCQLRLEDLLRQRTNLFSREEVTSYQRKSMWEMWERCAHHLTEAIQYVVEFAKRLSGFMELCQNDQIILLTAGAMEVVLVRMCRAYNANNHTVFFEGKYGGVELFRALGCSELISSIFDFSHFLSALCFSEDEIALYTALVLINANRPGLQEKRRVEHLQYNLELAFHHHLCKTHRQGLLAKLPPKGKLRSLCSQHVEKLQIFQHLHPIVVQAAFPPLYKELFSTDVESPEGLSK
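Stable Schneider cell line, Gal4 DNA-binding domain fused to ROR gamma, UAS-luciferase. Cmpd 1 hr RT → CuSO4 700 uM final → 20 hr RT → luciferase reagent 10 min → luminescence.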
DT40 TDP1 no CPT: qHTS for Inhibitors of human tyrosyl-DNA phosphodiesterase 1 (TDP1): qHTS in cells in absence of CPT; 420,000 tested, 15% active; AID 686978, 2013; Potency, µM (series often up to 46.2 µM), inactives show top-dose activity change, negative = growth inhibition, usual class: inhibitors; DT40 Tdp1-/- hTDP1 cells, no CPT, ATP luminescence, 48 h; note: nearly all actives have a fitted effect of over 55% in size
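Compound effects on proliferation are scored in DT40 Tdp1-/-;hTDP1 cells in the absence of CPT. ATP levels (CellTiter-Glo luminescence) are recorded after a ≥48 hr, 37 °C incubation.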
ELG1 repair inh: qHTS screen for small molecules that inhibit ELG1-dependent DNA repair in human embryonic kidney (HEK293T) cells expressing luciferase-tagged ELG1; HEK293T ELG1-luciferase reporter, luminescence, 16 h; DNA damage induced by 5-fluorouridine; Potency, µM (titrated, usually from 46.1 µM), for inactives: top-dose activity change, negative = inhibition, most hits filed as inhibitors; 330,000 tested, 2.3% active; note: nearly all actives have a fitted effect of over 55% in size
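HEK293T cells expressing luciferase-tagged ELG1 (2,000/well) received 5-Fluorouridine plus compound or DMSO for 16 hr at 37 °C. Luciferase was read by ONE-Glo luminescence after 30 min at room temperature.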
12-LOX inh: Primary qHTS assay for inhibitors of human arachidonate 12S-lipoxygenase (ALOX12): Round 2. Polyunsaturated fatty acid lipoxygenase ALOX12 (Homo sapiens), P18054. 580,000 tested, 1.1% active. purified 12hLO, xylenol orange hydroperoxide absorbance. Potency, µM (series often up to 108 µM), for the others: at the top dose activity change, negative = inhibition, actives largely listed as inhibitors
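Purified human 12hLO at 150 nM in 25 mM Hepes, 0.01% Triton X-100, pH 7.0, preincubated 15 min at room temperature with compound. Reaction started with 40 uM arachidonic acid, 30 min at room temperature. Hydroperoxide measured by Fe-xylenol orange, 573/405 nm absorbance ratio.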
* = called active by the depositor; ? = inconclusive; nt = no result shown. An excerpt weighted towards active compounds, which were near 15% of everything screened. Calls come from the whole dose curve; as a rule, active = well fitted curve in the direction sought with a large enough effect; inconclusive = small, poorly fitted or top-dose-only effect, or another doubt; inactive = no such curve, though single readings can be large; an effect the other way counts as inactive or inconclusive. % is set by controls: 0 for no effect and ±100 for the full control effect; potency is the fitted concentration of half-maximal effect.

SMILES	Gal4-VP16 FLuc	DT40 TDP1 CPT	RORgamma inh	DT40 TDP1 no CPT	ELG1 repair inh	12-LOX inh
CCOc1ccccc1NC(=O)Cn1nnc(C(=O)NCc2ccccc2)c1N	nt	nt	nt	nt	nt	-9.2%
S=C(NCc1ccc(Cl)cc1)NC1CCCC1	nt	nt	nt	nt	nt	39.8µM*
C(=N\Nc1nccc(-c2cccnc2)n1)/c1ccccc1	-22.6%	0.0326µM*	-20.4%	?	?	0.0%
CCN(CC)C(=O)CSc1nc(-c2ccc(C)cc2)nc2c1Cc1c(CO)cnc(C)c1O2	nt	9.2µM*	nt	8.2µM*	nt	-1.9%
COc1ccccc1C(=O)N(Cc1nc(-c2ccc(Cl)cc2)no1)C(C)C	5.9%	29.1µM*	14.6%	16.4µM*	?	-26.1%
Cc1ccc(C)c(Cn2c(=O)n(CCC(=O)NCc3ccco3)c(=O)c3ccccc32)c1	2.8%	17.2%	2.3%	-20.4%	?	-0.9%
COc1ccc(N2CSC3=C(C#N)C(c4cc(OC)c(OC)cc4OC)CC(=O)N3C2)c(OC)c1 (stereo not drawn)	3.9%	?	12.6µM*	?	-21.4%	28.2µM*
CC(C)(C)NC(=O)N1CCC(OC2CCN(S(C)(=O)=O)CC2)CC1	nt	nt	nt	nt	nt	11.4%
COc1cccc(NC(=O)CCC2CCN(C(=O)Cc3cccc(F)c3)CC2)c1	-13.1%	?	-2.9%	14.6µM*	-2.6%	0.0%
O=C(/C=C/c1ccco1)Nc1ccccc1C(=O)O	?	7.3%	?	-8.7%	?	?
CN(C)C(=O)c1cccnc1CCC1COc2ccccc2O1 (stereo not drawn)	nt	nt	nt	nt	nt	74.2%
COCCC1(NC(=O)c2ccccc2)CCN(Cc2cn[nH]c2-c2cccs2)CC1	nt	nt	nt	nt	nt	18.7%
CN(C)CCCN(C(=O)c1ccco1)c1nc2c(F)cccc2s1	-2.9%	?	-27.4%	?	?	-12.5%
COc1ccc(CCNC(=O)CCCn2c(=O)c3cccn3c3cccnc32)c(OC)c1OC	8.6%	?	-15.7%	?	13µM*	-4.1%
CCOC(=O)c1ccc(NC(=O)CN(Cc2ccc(C)cc2)S(=O)(=O)c2ccc(C)cc2)cc1	nt	13µM*	nt	13µM*	nt	-20.5%
Cc1ccc(/C=N/n2c(-c3ccc(Cl)cc3)n[nH]c2=S)o1	-29.9%	1.0%	6.31µM*	0.4%	7.5%	?
CN(C(=S)NC(=O)C12CC3CC(CC(C3)C1)C2)c1ccc(O)cc1	nt	5.8µM*	nt	4.61µM*	13.4%	?
Cc1cc(-n2c(C)cc(C(=O)COc3cccnc3[N+](=O)[O-])c2C)no1	nt	11.6µM*	nt	14.6µM*	-1.8%	-6.0%
CC(C)(C)c1ccc(C(=O)Nc2ccccc2C(=O)OCc2cc(=O)n3ccsc3n2)cc1	nt	-6.1%	nt	1.6%	nt	-11.5%
CCC/C(=N\NC(=O)C(C)C)c1ccccc1	nt	nt	nt	nt	nt	-22.3%
CCNC(=O)CN(CCc1ccccc1)S(=O)(=O)c1ccc(OC)cc1	15.7%	?	8.5%	-28.4%	1.2%	-24.5%
CCN1CCN(Cc2ccc(NC(=O)c3ccc(C)c(NC(=O)C4=NN(c5ccccc5)C(=O)C4)c3)cc2C(F)(F)F)CC1	0.4%	?	0.6%	?	15.7%	?
COc1ccc(CNCc2sccc2C)cc1	nt	nt	nt	nt	nt	-12.7%
COc1ccc(OC)c(NC(=O)COC(=O)c2n[nH]c3ccccc23)c1	nt	20.6µM*	nt	16.4µM*	?	197.9%
O=C(NC12CC3CC(CC(C3)C1)C2)C1CC(=O)N(c2ccc(Br)cc2)C1 (stereo not drawn)	4.1%	13µM*	-3.8%	23.1µM*	?	nt
Cn1ncc(N2CCCC(CC(=O)Nc3ccc(F)c(F)c3)C2)cc1=O (stereo not drawn)	nt	nt	nt	nt	nt	0.4%
